# Experimental data as given in PubChem BioAssay (NCI).
# The panel holds about 83,000 compounds, 20% with a hit somewhere; the sample as a whole holds those more often.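 Compound tested at a single concentration for 48 hours in 96-well plates; a percent growth value below 10 was scored as active.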 A number with no mark means an inactive call. Active and inactive are the calls of the source.
# System: 786-0 renal
# Experiment: NCI-60 one-dose screen, 48 h (100 = growth as untreated, 0 = no growth, -100 = all killed)
# Details: 10 µM unless noted
row,SMILES,growth
1,O=C(O)c1ccc(-n2c(=O)c3ccccc3c3ccccc3c2=O)cc1,109%
2,Cc1nn(-c2ccc(Cl)cc2)c(=O)n1CCOc1ccccc1Cl,93.7%
3,CC(C)(C)OC(=O)N[C@@H](Cc1ccccc1)C(=O)N(Cc1ccccc1)C1(C(=O)NCc2ccccc2)CCN(Cc2ccccc2)CC1,51.7%
4,COc1ccc(C(=O)c2cc(OC)c(OC)c(OC)c2)cc1/C=C/C(=O)c1ccc(OC)c(OC)c1,55.9%
5,CCCCNC(=O)NS(=O)(=O)c1ccc(N2N=C(c3ccc(C)cc3C)CC2c2ccc(OC)cc2)cc1 (stereo not drawn),61.3%

# System: COLO 205 colon
# Experiment: as above
# Details: 10 µM unless noted
row,SMILES,growth
1,C[C@]12CC[C@@H]3c4cc(O)c(O)cc4CC[C@H]3[C@@H]1CC[C@@H]2O,115%
2,CCCOC(=O)C1(O)CCCC1,118%
3,COC1=CC(c2ccc[nH]2)=N/C1=C\c1[nH]c(C)c(C(=O)CCCCC(=O)NCc2ccccc2)c1C,55.2%
4,O=C(NNC(=S)Nc1ccccc1)c1ccccn1,22.5%
5,COc1cc(NC(=O)CCl)ccc(=O)c1,82.6%
6,COc1ccc(S(=O)(=O)N2CCN(c3cc4c(cc3F)c(=O)c(C(=O)O)cn4C3CC3)CC2)c(OC)c1,105%
7,COc1ccc(Cn2cc(COc3cc(/C=C/C(=O)c4cc(OC)c(OC)c(OC)c4)ccc3OC)nn2)cc1,81.9%
8,COc1cc(C(=O)OCCCCCCCCCCC[P+](c2ccccc2)(c2ccccc2)c2ccccc2)ccc1O,-84.1% (active)
9,CC(C(=O)n1cc(-c2ccccc2)c(-c2ccccc2)c1)c1ccccc1 (stereo not drawn),122%
10,C=CCOc1cccc(/C=C/C(=O)c2sc(Nc3cccnc3)nc2C)c1,91.3%
11,O=C(CCCn1c(=O)c2sc3ccccc3c2n2nnc(-c3ccccc3)c12)NCCc1cnc[nH]1,-36.8% (active)
12,CCC1CCc2nc3sc(C(=O)Nc4cccc(C)c4)c(N)c3cc2C1 (stereo not drawn),93%
13,Cc1cccc(NC(=O)c2sc3nc4c(cc3c2N)CCCC4)c1,26.9%
14,COc1ccc(-c2cn[nH]c2-c2cc(OC)c3c(c2)OCCO3)cc1,-59.5% (active)
15,CC(C)C[C@H](NC(=O)Cn1ccc(NCc2ccccc2)cc1=O)B(O)O,32%
16,CC[C@H](C)[C@H]1NC(=O)[C@@H](N[C@](C)(O)[C@@H](N)CC(C)C)[C@@H](C)OC(=O)[C@H](Cc2ccc(OC)cc2)N(C)C(=O)[C@@H]2CCCN2C(=O)[C@H](CC(C)C)NC(=O)[C@@H](C)C(=O)[C@H](C(C)C)OC(=O)C[C@@H]1O,-65.1% (active)
17,CCNC(=O)C1CCCN1C(=O)C(CCCN=C(N)N)NC(=O)C(CC(C)C)NC(=O)C(CC(C)C)NC(=O)C(Cc1ccc(O)cc1)NC(=O)C(CO)NC(=O)C(Cc1c[nH]c2ccccc12)NC(=O)C(Cc1cnc[nH]1)NC(=O)C1CCC(=O)N1 (stereo not drawn),94.9%
18,COC(=O)c1cc(-c2cccs2)c(C#N)c(N)c1C#N,109%
19,O=C1N=C(c2c(-c3[nH]c(=O)c4ccc(Br)cc4c3O)c(O)c3ccccc3c2O)C(=O)c2cc(Br)ccc21,73.1%

row,SMILES,growth
1,CC[C@]1(O)C[C@@H]2CN(Cc3c([nH]c4ccccc34)[C@@](C(=O)OC)(c3cc4c(cc3OC)N(C)[C@H]3[C@@](O)(C(=O)OC)[C@H](OC(C)=O)[C@]5(CC)[C@@H]6C[C@@H]6CN6CC[C@]43[C@@H]65)C2)C1,-49.5% (active)
2,CCOC(=O)[C@H](CSSc1ncnc2cc[nH]c12)NC(=O)[C@@H](C)c1ccc2cc(OC)ccc2c1,3.67% (active)
3,Cc1nc(Nc2cccnc2)sc1C(=O)/C=C/c1ccc(F)cc1,56.4%
4,COc1ccc(C2=CC(c3ccc(Oc4ccnc5cc(Cl)ccc45)c(OC)c3)c3c(nc(OC)[nH]c3=O)N2)cc1 (stereo not drawn),102%
5,COc1ccccc1CNCCCN1C(=O)c2ccc3c4c(ccc(c24)C1=O)C(=O)N(CCCNCCCCNCCCCN)C3=O,-45.4% (active)
6,Cc1cc(C)c(S(=O)(=O)N2CCN(c3cc4c(cc3F)c(=O)c(C(=O)O)cn4C3CC3)CC2)c(C)c1,57.6%
7,COc1ccc(C(=O)/C=C/c2cc(C(=O)c3cc(OC)c(OC)c(OC)c3)ccc2OC)cc1,75.9%
8,NC(=O)NC(=O)/C=C/C(=O)OCCCl,97.7%
9,COc1cc2nc(N3CCC[C@@H](NC4=CC(=O)c5ccccc5C4=O)C3)nc(N)c2cc1OC,-71.8% (active)
10,O=S(=O)(c1ccccc1)n1ccc(-c2ccc3c(c2)CCO3)n1,96.9%
11,O=C(CNc1ccc(Cl)cc1)Nc1ccc(-c2nc3ccccc3s2)cc1,47%
12,COc1ccc(/C=C2\CCCC3=C2NC(C)=NC3c2ccc(OC)c(OC)c2)cc1OC (stereo not drawn),-29.8% (active)
13,COc1cc(OC)c(C(=O)/C=C/c2ccc(C(F)(F)F)cc2)c(OC)c1,86.9%
14,O=C(CCl)NCCNc1nccc(Nc2ccc(S(=O)(=O)Nc3ccccn3)cc2)n1,61.1%
15,O=C(O)c1ccc(-n2c(=O)c3ccccc3c3ccccc3c2=O)cc1,105%
16,Cc1nn(-c2ccc(Cl)cc2)c(=O)n1CCOc1ccccc1Cl,101%
17,CC(C)(C)OC(=O)N[C@@H](Cc1ccccc1)C(=O)N(Cc1ccccc1)C1(C(=O)NCc2ccccc2)CCN(Cc2ccccc2)CC1,16.3%
18,COc1ccc(C(=O)c2cc(OC)c(OC)c(OC)c2)cc1/C=C/C(=O)c1ccc(OC)c(OC)c1,31.3%
19,CCCCNC(=O)NS(=O)(=O)c1ccc(N2N=C(c3ccc(C)cc3C)CC2c2ccc(OC)cc2)cc1 (stereo not drawn),93.5%
